The text below walks through data of PubChem BioAssay AID2685 (National Center for Advancing Translational Sciences (NCATS), 2010).

Each structure is given as a SMILES string. In all, about 320,000 compounds went through this assay and about 2,100 (0.66%) were called active. Another 53% or so got no clear call; they are omitted. The sample holds actives, similar compounds and a random draw of the others, so the mix is not that of the screen. The call rests on the fitted dose curve; in most records, active means well fitted inhibition curve with a large enough effect in the signal ratio, with a control signal flat (not every such curve was filed as active); inconclusive means small, poorly fitted or top-dose-only effect, or effect the other way, or a change in a side signal; inactive means flat fitted curve, though single readings scatter; the % refers to the signal ratio.
Potency means the concentration at half of the fitted maximal effect.

The nature of this experiment: qHTS Assay for Lipid Storage Modulators in Drosophila S3 Cells.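 On cell number change: cells counted by Cell Tracker Red CMTPX staining in the red channel.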 On lipid storage change, negative = inhibition: on the % scale 0 is the no-effect control and ±100 the full control effect. The settings on record: BODIPY lipid droplet fluorescence, 18-24 h, cells fed with added oleic acid; cell number change: measured here: cell count max response; series mostly up to 46.1 µM. Put shortly:
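Drosophila S3 cells loaded with oleic acid (400 uM, as added) and compounds at several concentrations; lipid droplets imaged by 488-nm laser-scanning cytometry, 500–530 nm intensity and object ratio to cell channel. Percent activity normalized to 20 uM Triacsin C.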
Regarding `O=C(NC1CCCCC1)C1CCCN(S(=O)(=O)c2ccc(F)cc2)C1` (stereo unspecified), the Potency result was “inactive” and the cell number change is 2.52%.

On to `O=C(CN1CCc2ccccc21)NC(=O)NCc1ccccc1`, for which the Potency result was “inactive”.

With `O=C(NCCOc1nc(N2CCCCC2)nc(N2CCOCC2)n1)Nc1ccccc1`, the Potency is 0.731 µM (active) and the cell number change is -5.19%.

Turning to `CCCn1c(NC(=O)c2ccco2)nc2ccccc21`, the Potency result is “inactive” and the cell number change is -15.8%.

Take `COc1ccccc1CC(=O)Nc1cc(OC)c(NC(=O)c2ccccc2)cc1OC`: the Potency result was “inactive” and the cell number change stood at -14.4%.

Take `Cc1ccc(N2C(=O)N3[C@H](c4cccc(C)c4)[C@@H]4C(=O)N(Cc5ccccc5)C(=O)[C@@H]4[C@]3(C)C2=O)cc1`: the Potency entry is “inactive” and the cell number change came out at -18.1%.

`CCC(=O)c1ccc(OCC(=O)OCC(=O)NC2CCCC2)cc1`: the cell number change is -7.74% and the lipid storage change, negative = inhibition is 7.81% [at 0.0737 µM] (inactive).

In the case of `COc1ccc(C)cc1NC(=O)C1CCC(CNc2c(N3CCOCC3)c(=O)c2=O)CC1` (stereo unspecified), the Potency entry was “inactive” and the cell number change was 18.9%.

As to `O=S(=O)(CCc1ccccc1)N1CCOCC1`, the Potency is 5.8 µM (active) and the cell number change was 1.99%.

As to `Cc1ccccc1CCNC(=O)C1CCCN(c2cnccn2)C1` (stereo unspecified), the Potency result was “inactive” and the cell number change was -4.78%.

Consider `CC(=O)Nc1ccccc1NC(=O)C/C(C)=N/NC(=O)C1CCCCC1`, for which the Potency result was “inactive” and the cell number change turned out to be -3.17%.

In the case of `CCn1nc(NS(=O)(=O)c2ccc([N+](=O)[O-])cc2)c2cc3cccc(C)c3nc21`, the Potency is 1.46 µM (active) and the cell number change was -19.5%.

For `Cc1ccc(N(C(=O)Cc2cccs2)C(C(=O)NC2CCCCC2)c2ccccn2)cc1C` (stereo unspecified), the Potency entry is “inactive” and the cell number change stood at 4.06%.

For the molecule `COC(=O)NC1CCC(NC(=O)OC)CC1` (stereo unspecified), the Potency result is “inactive” and the cell number change worked out at -8.14%.

In the case of `CC(C)Cn1c(CCCNC(=O)c2ccco2)nc2ccccc21`, the Potency result is “inactive”.

Consider `COc1cccc(NC(=O)Nc2ccc3c(c2)nc(C)n3C)c1`, for which the Potency entry is “inactive” and the cell number change worked out at -12.3%.

On to `CCCN(CCC)C(=O)Cn1c(=O)n(CCCC(=O)NCc2ccco2)c(=O)c2sccc21`, for which the Potency entry is “inactive” and the cell number change came to 2.76%.

Take `C=CCN1CC(=O)N2C(C)c3[nH]c4ccccc4c3C[C@H]2C1=O` (stereo partly specified): the Potency entry was “inactive” and the cell number change worked out at 1.11%.

For `CCCCCCCCOC(=O)C[N+](C)(C)C/C=C(/C)Cl`, the Potency result was “inactive” and the cell number change was found to be 5.17%.

`CCCCC(Sc1nc(N)c(NC(=O)c2ccco2)c(=O)[nH]1)C(=O)O` (stereo unspecified): the Potency result was “inactive” and the cell number change was -24.3%.

With `CCNC(=S)NNC(=O)c1ccc(=O)n(Cc2ccccc2)c1`, the Potency result was “inactive” and the cell number change amounted to 8.31%.

For the molecule `CCn1cc(C(=O)NCCCN(CC(C)C)CC(C)C)c(=O)c2cc(S(=O)(=O)N3CCOCC3)ccc21`, the Potency result was “inactive” and the cell number change was 21.3%.

With `CCOc1ccccc1NC(=O)Cn1c(=O)oc2cc(Cl)ccc21`, the Potency result was “inactive” and the cell number change is 6.12%.

For the molecule `CCCS(=O)(=O)c1nc(S(=O)(=O)c2ccc(C)cc2)c(N2CC(C)OC(C)C2)s1` (stereo unspecified), the Potency is 18.4 µM (active) and the cell number change is -24.5%.

Take `CC(=O)/C(=N/Nc1ccc(Br)cc1)Sc1cccc2cccnc12`: the Potency entry is “inactive” and the cell number change was determined as -2.71%.

With `COc1ccc(N=C2S/C(=C\c3ccco3)C(=O)N2CC(C)C)cc1`, the Potency result was “inactive” and the cell number change stood at -0.418%.

In the case of `Cc1ccccc1C(=O)Nc1nnc(SCC(=O)NCc2ccco2)s1`, the Potency entry was “inactive” and the cell number change was -7.23%.

For `COc1ccc([N+](=O)[O-])cc1NC(=O)c1ccccc1N(C)S(C)(=O)=O`, the Potency result is “inactive” and the cell number change worked out at -12.5%.

On to `O=C(Nc1ccc2ccccc2c1)c1ccc(Cl)cc1Cl`, for which the Potency result was “inactive” and the cell number change is -1.02%.

With `CN(C)c1nc(NCc2ccccc2)nc(N/N=C/c2ccccc2F)n1`, the Potency was 23.1 µM (active).

As to `CN1CCC(N(C)C(=S)NC(=O)C23CC4CC(CC(C4)C2)C3)CC1`, the Potency entry is “inactive” and the cell number change was -1.68%.

Turning to `CSc1ccccc1OCc1cc(C(=O)NCCN2CCCc3ccccc32)no1`, the Potency result is “inactive”.

Take `Cc1cccc(NC(=O)/C=C/c2ccc([N+](=O)[O-])s2)c1`: the Potency was 20.6 µM (active) and the cell number change is -28.2%.

Consider `CN1CCC(NC(=O)Nc2ccc(Br)cc2)CC1`, for which the Potency result is “inactive” and the cell number change amounted to -12.5%.

Consider `O=C(Cc1ccccc1)NCC(=O)N/N=C/c1ccc([N+](=O)[O-])s1`, for which the Potency is 16.4 µM (active) and the cell number change was 17.1%.

As for `CCc1ccc2[nH]c(=O)c(CN(CCN(CC)CC)C(=O)Nc3ccccc3OC)cc2c1`, the Potency result was “inactive” and the cell number change was 22.1%.

For `COc1ccc(C(C)NC(=O)C2C(=O)NC3(C)CC2c2ccccc2O3)cc1` (stereo unspecified), the Potency result was “inactive” and the cell number change was -6.03%.

As for `COCCCNC(=O)CC(NS(=O)(=O)c1ccc(C)cc1)c1ccco1` (stereo unspecified), the Potency result is “inactive” and the cell number change worked out at 0.789%.

Take `O=C1NC2c3ccccc3CC2O1` (stereo unspecified): the Potency entry was “inactive” and the cell number change turned out to be 17.5%.

As to `Cc1cc(N2CCOCC2)n2ncc(-c3ccccc3)c2n1`, the Potency entry is “inactive” and the cell number change came to -5.35%.

For `CCOC(=O)Cn1nc(C)c(NC(=O)CCc2ccccc2)c1C`, the Potency entry was “inactive” and the cell number change came to 12.6%.

Turning to `N#Cc1nc(-c2cccs2)oc1NCc1ccc(Cl)cc1`, the Potency result is “inactive”.

Consider `Cn1nc([N+](=O)[O-])nc1Sc1ccc(Cl)cc1`, for which the Potency entry is “inactive” and the cell number change turned out to be 9.49%.

As for `COc1cccc(C(=O)Nc2ccc(C3CC3(Cl)Cl)cc2)c1` (stereo unspecified), the lipid storage change, negative = inhibition is 15.6% [at 9.22 µM] (inactive).

As for `CCn1nc(NC(=O)C(C)(C)C)c2cc3cccc(C)c3nc21`, the Potency is 2.91 µM (active) and the cell number change is 12.4%.

With `CCN(CC)c1ccc(/C=N/NC(=O)C(O)(c2ccccc2)c2ccccc2)o1`, the Potency is 20.6 µM (active) and the cell number change is -15.7%.
